Experimental data from PubChem BioAssay.
Calls of active or inactive are those of the source.

How the values were obtained:
[1] = target: Albumin (Bos taurus) (UniProt P02769); assay: compounds binding labelled BSA control protein – biochemical, small-molecule microarray, Alexa647 label, 635/667 nm fluorescence, artefact control for SMM control protein annotation, profiling panel (AID 1118); conditions: BSA-A647 binding, fluorescence 635 nm, higher = more signal;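 also: score merges 667 nm emission intensity and signal-to-noise per printed compound spot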
[2] = probe aXIP binding to arrayed compounds – biochemical, NeuroSMM set, 635/667 nm fluorescence, primary screen (AID 1119); conditions: small-molecule microarray, higher = more signal, called active from +8 up or from −8 down;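 also: probe is the protein aXip251-270 applied at 1 µg/mL to compound-printed slides; binding of probe to printed compounds measured as 667 nm fluorescence plus signal to noise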
[3] = probe aNOTCH3 binding on compound microarray – biochemical, small-molecule microarray, 635/667 nm fluorescence, primary screen (AID 1120); conditions: higher = more signal;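 also: probe is a biotin-tagged antibody raised against NOTCH3 rather than NOTCH3 protein; score merges spot fluorescence near 667 nm with spot signal to noise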
[4] = probe aNOTCH2 binding on compound microarray – biochemical, small-molecule microarray, 635/667 nm fluorescence, primary screen (AID 1121); conditions: higher = more signal;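 also: score merges feature fluorescence read at 667 nm with its signal to noise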
[5] = target: Carbonic anhydrase 2 (Homo sapiens) (UniProt P00918); assay: compounds binding carbonic anhydrase 2 – biochemical, small-molecule microarray, Alexa647-labelled CAII, profiling panel (AID 1122); conditions: CAII-A647 binding fluorescence, higher = more signal
[6] = COS7 lysate on small-molecule microarray, probe aHis, 635 nm (AID 1123); conditions: COS7 cell lysate, fluorescence, higher = more signal;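 also: z-score combines 667nm fluorescence intensity with signal-to-noise per printed compound spot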
[7] = probe aLAP1 signal on lysate-treated microarray – cell lysate, small-molecule microarray, COS7 lysate, primary screen (AID 1124); conditions: probe aLAP1, fluorescence, higher = more signal;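 also: lysate comes from COS7 cells expressing LAP1 and is applied at 0.3 µg/mL; score merges spot fluorescence near 667 nm with signal-to-noise over triplicate slides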
[8] = tested on: Sam68 (KHDRBS1); assay: compounds binding KHDRBS1 protein – biochemical, small-molecule microarray, 635 nm fluorescence, primary screen (AID 1125); conditions: higher = more signal;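 also: score merges 667 nm channel intensity with signal to noise over triplicate slides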
[9] = tested on: Chordin-like protein 2 (CHRDL2); assay: compounds binding chordin-like 2 – biochemical, small-molecule microarray, 635 nm fluorescence, primary screen (AID 1126); conditions: fluorescence 635 nm, higher = more signal;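 also: printed compound slides probed with Chrdl2 protein at 4 µg/mL for 1 h at 4 C; score merges 667 nm emission intensity with signal to noise over three replicate slides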
[10] = target: Concanavalin-A (Canavalia ensiformis) (UniProt P02866); assay: compounds binding concanavalin A lectin – biochemical, small-molecule microarray, Alexa647 label, 635 nm, artefact control for SMM control protein annotation, primary screen (AID 1127); conditions: ConA-A647 binding fluorescence, higher = more signal;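 also: z combines 667 nm emission intensity with signal-to-noise across three replicate slides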
[11] = compounds binding Alexa647 anti-His antibody – biochemical, small-molecule microarray, 635 nm fluorescence, artefact control for SMM control protein annotation, primary screen (AID 1128); conditions: higher = more signal;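 also: score merges feature fluorescence with signal-to-noise for each printed compound spot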
[12] = tested on: Human papillomavirus type 1a E7 protein (residues 1-88); assay: HPV1a E7 small-molecule binders, primary screen, biochemical, small-molecule microarray, residues 1-88, 635 nm (AID 1129); conditions: small-molecule microarray binding, fluorescence 635 nm; higher = more signal
[13] = target: Focal adhesion kinase 1 (Homo sapiens) (UniProt Q05397); assay: PTK2 protein binding on printed compound slides – biochemical, small-molecule microarray, 635/667 nm fluorescence, BSA, DTT, primary screen (AID 1130); conditions: 635 nm fluorescence, higher = more signal;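 also: composite of spot emission at 667 nm and signal to noise over triplicate slides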
[14] = tested on: Fibrinogen (Alexa647-labelled); assay: Alexa647-fibrinogen binding to printed small molecules – biochemical, small-molecule microarray, 635/667 nm fluorescence, artefact control for SMM control-protein annotation, profiling panel (AID 1131); conditions: fibrinogen-A647 binding fluorescence, higher = more signal;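 also: z-score merges 667 nm fluorescence with per-spot signal-to-noise over triplicate slides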
[15] = target: Follistatin (Homo sapiens) (UniProt P19883); assay: FST protein binding to printed compounds – biochemical, small-molecule microarray, 635/667 nm fluorescence, primary screen (AID 1132); conditions: 635 nm fluorescence, higher = more signal
[16] = target: Fibroblast growth factor 2 (Homo sapiens) (UniProt P09038); assay: basic fibroblast growth factor binding to printed compounds – biochemical, small-molecule microarray, 635/667 nm fluorescence, primary screen (AID 1133); conditions: FGF2, fluorescence 635/667, higher = more signal
[17] = JC-1 mitochondrial potential readout, lung cancer cells – cell-based, A549, JC-1 fluorescence, basal, 24 h, 100 nL, profiling panel (AID 1138); conditions: higher = more signal;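 also: A549 lung adenocarcinoma cells under basal conditions with no added stimulus; test concentration not given here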
[18] = tested on: Lefty1; assay: Lefty1 protein binding to printed compounds – biochemical, small-molecule microarray, 635/667 nm fluorescence, primary screen (AID 1139); conditions: fluorescence 635/667, higher = more signal
[19] = tested on: wheat germ agglutinin (Triticum aestivum), Alexa647-labelled; assay: Alexa647-WGA lectin binding to printed small molecules – biochemical, small-molecule microarray, 635/667 nm fluorescence, artefact control for SMM control-protein annotation, profiling panel (AID 1140); conditions: WGA-A647 binding, 635 nm fluorescence, higher = more signal;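 also: score merges 667 nm feature emission with signal to noise over triplicate slides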
[20] = target: Luciferin 4-monooxygenase (Photinus pyralis) (UniProt P08659); assay: inhibition of purified Photinus pyralis luciferase – biochemical, luminescence, purified enzyme, 2006 set, primary screen (AID 1141); conditions: purified firefly luciferase, SteadyGlo luminescence, 30 min; higher = more signal, called active from +8 up or from −8 down;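 also: cell-free assay with purified firefly luciferase at 100 ng per well in PBS; test concentration not given here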
Sequence of Luciferin 4-monooxygenase (Photinus pyralis) (P08659 whole entry, looked up): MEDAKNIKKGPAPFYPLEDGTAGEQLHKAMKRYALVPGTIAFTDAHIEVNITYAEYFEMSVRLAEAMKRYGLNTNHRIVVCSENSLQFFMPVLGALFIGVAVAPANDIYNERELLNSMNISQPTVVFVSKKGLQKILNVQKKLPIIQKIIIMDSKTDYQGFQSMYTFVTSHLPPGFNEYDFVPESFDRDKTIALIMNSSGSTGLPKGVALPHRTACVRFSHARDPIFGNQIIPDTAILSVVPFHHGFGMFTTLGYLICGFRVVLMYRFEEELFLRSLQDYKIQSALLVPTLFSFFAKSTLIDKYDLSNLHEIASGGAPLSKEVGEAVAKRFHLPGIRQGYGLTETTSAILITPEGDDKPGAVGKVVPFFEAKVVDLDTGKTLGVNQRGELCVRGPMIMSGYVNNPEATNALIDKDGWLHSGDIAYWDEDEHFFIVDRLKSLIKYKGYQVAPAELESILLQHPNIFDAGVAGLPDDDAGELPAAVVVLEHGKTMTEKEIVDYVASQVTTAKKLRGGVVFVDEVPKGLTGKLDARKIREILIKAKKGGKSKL

Sequence of Concanavalin-A (Canavalia ensiformis) (P02866 whole entry, looked up): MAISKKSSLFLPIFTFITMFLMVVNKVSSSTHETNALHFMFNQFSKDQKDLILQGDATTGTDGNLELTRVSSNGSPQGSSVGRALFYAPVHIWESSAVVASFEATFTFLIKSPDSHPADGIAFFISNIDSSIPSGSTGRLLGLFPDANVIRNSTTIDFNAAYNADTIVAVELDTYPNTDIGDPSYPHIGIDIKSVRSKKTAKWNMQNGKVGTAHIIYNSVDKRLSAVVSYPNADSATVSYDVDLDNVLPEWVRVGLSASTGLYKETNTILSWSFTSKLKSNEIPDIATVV
Sequence of Focal adhesion kinase 1 (Homo sapiens) (Q05397 whole entry, looked up): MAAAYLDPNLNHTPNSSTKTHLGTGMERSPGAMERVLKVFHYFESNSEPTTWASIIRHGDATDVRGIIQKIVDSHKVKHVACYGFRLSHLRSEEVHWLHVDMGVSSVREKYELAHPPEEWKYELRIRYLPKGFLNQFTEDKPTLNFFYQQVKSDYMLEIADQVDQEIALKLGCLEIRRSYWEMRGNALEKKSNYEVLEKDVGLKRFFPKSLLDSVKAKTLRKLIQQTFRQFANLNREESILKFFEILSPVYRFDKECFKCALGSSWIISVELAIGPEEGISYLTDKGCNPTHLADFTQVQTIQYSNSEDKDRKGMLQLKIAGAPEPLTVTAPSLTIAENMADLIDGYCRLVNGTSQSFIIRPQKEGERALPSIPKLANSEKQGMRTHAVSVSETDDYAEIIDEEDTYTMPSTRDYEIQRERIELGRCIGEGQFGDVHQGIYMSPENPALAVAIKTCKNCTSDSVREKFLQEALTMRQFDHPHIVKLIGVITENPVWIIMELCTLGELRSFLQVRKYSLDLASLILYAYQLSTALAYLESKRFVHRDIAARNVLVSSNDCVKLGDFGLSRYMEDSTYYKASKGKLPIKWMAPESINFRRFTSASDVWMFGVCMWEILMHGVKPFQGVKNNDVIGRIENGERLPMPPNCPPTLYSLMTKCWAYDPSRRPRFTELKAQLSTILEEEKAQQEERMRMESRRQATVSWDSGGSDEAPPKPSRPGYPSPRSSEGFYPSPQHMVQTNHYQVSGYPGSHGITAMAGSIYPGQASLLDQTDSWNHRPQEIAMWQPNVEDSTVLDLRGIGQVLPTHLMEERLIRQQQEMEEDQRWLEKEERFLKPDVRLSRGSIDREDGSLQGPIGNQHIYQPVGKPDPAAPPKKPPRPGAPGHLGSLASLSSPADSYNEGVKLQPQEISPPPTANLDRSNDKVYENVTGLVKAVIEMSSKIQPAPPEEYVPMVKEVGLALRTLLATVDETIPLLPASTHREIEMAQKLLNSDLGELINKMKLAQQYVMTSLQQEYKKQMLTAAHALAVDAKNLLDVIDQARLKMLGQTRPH
Sequence of Fibroblast growth factor 2 (Homo sapiens) (P09038 whole entry, looked up): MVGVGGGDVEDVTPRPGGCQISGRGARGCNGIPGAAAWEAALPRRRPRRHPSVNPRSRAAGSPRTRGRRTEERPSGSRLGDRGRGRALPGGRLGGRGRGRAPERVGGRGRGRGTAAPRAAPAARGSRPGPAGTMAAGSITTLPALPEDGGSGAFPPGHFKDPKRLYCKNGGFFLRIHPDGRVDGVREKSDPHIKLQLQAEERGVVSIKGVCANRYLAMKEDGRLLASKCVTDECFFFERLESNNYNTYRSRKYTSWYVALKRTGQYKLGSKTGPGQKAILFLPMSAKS
Sequence of Follistatin (Homo sapiens) (P19883 whole entry, looked up): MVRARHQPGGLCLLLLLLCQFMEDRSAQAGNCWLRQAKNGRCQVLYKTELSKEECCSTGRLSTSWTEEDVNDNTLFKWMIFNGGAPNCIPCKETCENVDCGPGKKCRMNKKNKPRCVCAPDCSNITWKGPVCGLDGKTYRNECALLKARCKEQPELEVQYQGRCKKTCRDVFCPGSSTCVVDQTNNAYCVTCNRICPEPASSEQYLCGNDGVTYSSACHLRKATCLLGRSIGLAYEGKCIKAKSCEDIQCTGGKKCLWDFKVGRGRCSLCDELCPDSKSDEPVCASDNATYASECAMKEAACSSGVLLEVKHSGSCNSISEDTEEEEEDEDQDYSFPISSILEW
Sequence of Albumin (Bos taurus) (P02769 whole entry, looked up): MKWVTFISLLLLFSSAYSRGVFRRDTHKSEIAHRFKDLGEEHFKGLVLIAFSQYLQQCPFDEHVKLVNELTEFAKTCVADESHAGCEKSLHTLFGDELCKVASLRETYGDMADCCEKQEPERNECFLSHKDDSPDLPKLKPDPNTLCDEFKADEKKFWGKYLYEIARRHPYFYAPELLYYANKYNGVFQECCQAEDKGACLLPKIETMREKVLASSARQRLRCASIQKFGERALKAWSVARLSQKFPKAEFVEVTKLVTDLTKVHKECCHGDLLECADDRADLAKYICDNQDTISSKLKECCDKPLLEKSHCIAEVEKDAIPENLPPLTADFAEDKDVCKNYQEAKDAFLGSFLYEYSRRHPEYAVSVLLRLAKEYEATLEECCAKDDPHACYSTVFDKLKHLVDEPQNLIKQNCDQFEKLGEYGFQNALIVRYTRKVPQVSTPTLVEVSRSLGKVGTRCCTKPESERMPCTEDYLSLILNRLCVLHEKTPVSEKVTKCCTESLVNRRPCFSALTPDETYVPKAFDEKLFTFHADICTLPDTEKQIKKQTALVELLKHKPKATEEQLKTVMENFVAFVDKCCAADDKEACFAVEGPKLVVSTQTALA

Compound | composite z-score [1] | composite Z-score [2] | composite z-score [3] | composite z-score [4] | composite z-score [5] | composite z-score [6] | composite z-score [7] | composite z-score [8] | composite z-score [9] | composite z-score [10] | composite z-score [11] | composite z-score [12] | composite z-score [13] | composite z-score [14] | composite z-score [15] | composite z-score [16] | z-score [17] | composite z-score [18] | composite z-score [19] | z-score [20]
C[N+](C)(C)CCCC[C@@H]1NC(=O)[C@H]2C[C@@H](C(=O)NCc3ccc(F)cc3)[C@@H](c3cccc(OCCO)c3)N2C1=O | 0.392 | 1.57 (inactive) | -0.0328 | -0.179 | 0.811 | 1.48 | 0.633 | 1.15 | 0.864 | 1.08 | 1.02 | 0.431 | 1.05 | 0.14 | 1.46 | 1.85 | 1.3 | 1.07 | 0.0979 | -0.908 (inactive)
C=CC(=O)O[C@@H](Cc1ccccc1)[C@H]1C2C=CCCC=C2CN1Cc1cccc(Cl)c1 (stereo not given in full) | -0.421 | 0.565 (inactive) | -0.0057 | -0.112 | -0.794 | -0.323 | -0.454 | -2.7 | -0.605 | -0.965 | -0.0091 | -2.16 | -0.426 | -0.327 | -0.14 | -0.344 | 1.77 | -0.697 | -0.346 | -1.52 (inactive)
C=C(CCCC)/C(=C/C[C@@H](OC(=O)c1ccncc1)c1ccc(CO)o1)c1cnc2ccccc2c1 | 0.667 | 1.04 (inactive) | 0.382 | 0.0626 | 0.956 | 2.33 | 0.405 | 1.31 | 1.45 | 1.18 | 1.24 | 0.723 | 1.64 | 0.878 | 1.46 | 1.69 | 0.146 | 1.65 | 1.22 | -3.5 (inactive)
O=C1C2C=CC(C(O)Cc3ccccc3)N(Nc3ccc([N+](=O)[O-])cc3)C2C(=O)N1c1ccccc1 (stereo not given) | 0.944 | -0.205 (inactive) | 0.357 | 0.401 | 0.759 | 1.02 | 0.517 | 0.719 | 0.709 | 0.185 | 1.46 | 1.01 | 0.331 | 0.405 | 0.252 | -0.165 | -0.75 | -0.0551 | 0.245 | 1.36 (inactive)
O=C1O[C@@H](c2ccccc2)[C@@H](c2ccccc2)N2[C@@H](c3ccc(OCCO)cc3)[C@]3(C(=O)Nc4ccc(C#CCCO)cc43)[C@@H](C(=O)N3CCN(c4ncccn4)CC3)[C@H]12 | 0.536 | 0.337 (inactive) | 0.143 | -0.0684 | 0.485 | 1.87 | 0.188 | 1.32 | 0.168 | 1.17 | 0.468 | 1 | 0.341 | 0.941 | 1.34 | 0.331 | -0.0856 | 0.635 | 1.2 | 0.47 (inactive)
COC(=O)[C@@]1(Cc2ccc(OC)cc2)[C@H]2c3cc(C(=O)N(C)C)n(Cc4ccc(C)c(F)c4F)c3C[C@H]2CN1C(=O)c1ccccc1 | 0.856 | 0.0888 (inactive) | 0.0159 | -0.108 | 0.535 | 1.41 | 0.0293 | 0.138 | -1.22 | 0.782 | 0.158 | 0.713 | 0.0211 | 0.746 | -0.266 | -0.869 | 0.0287 | -0.826 | 0.546 | 2.24 (inactive)
C=CCC1=C[C@H]2[C@H]([C@@H]3C=C[C@]2(CC=C)C(=O)[C@]32CO2)[C@@]2(CO2)C1=O | -0.44 | 0.528 (inactive) | 0.519 | 0.082 | -0.262 | 0.104 | -0.0222 | -0.56 | 1.54 | -1 | -0.131 | -1.2 | -0.263 | -0.571 | 1.45 | 1.45 | 1.84 | 1.58 | -0.0818 | -1.01 (inactive)
CC(C)CN1C(=O)[C@@]2(Cc3ccccc31)c1ccccc1C(=O)N(C1CCCCC1)[C@H]2c1ccc(CO)cc1 | -0.436 | 0.439 (inactive) | -0.0647 | -0.0433 | 0.781 | 0.878 | 1.23 | -0.18 | -1.43 | -1.42 | -1.34 | -1.05 | -0.133 | -1.04 | -0.447 | -0.914 | -0.269 | -1.28 | -1.14 | -0.275 (inactive)
C=C(CCCC)/C(=C/C[C@H](OC(=O)c1ccncc1)c1cccc(OCCO)c1)c1cc(C(=O)OC)ccc1OC | -0.2 | -0.331 (inactive) | 0.074 | -0.131 | 0.0309 | 1.09 | -0.132 | 0.711 | 0.363 | 0.724 | 1.06 | 0.492 | -0.0622 | 0.723 | 0.852 | 1.59 | 0.397 | 1.17 | 0.311 | 0.34 (inactive)
CO[C@@H]1COC(=O)CC=C[C@@H](C)[C@H](OC)COC(=O)CC=C[C@H]1C | -0.978 | 0.413 (inactive) | -0.103 | -0.169 | -0.374 | -0.168 | -0.412 | -0.345 | 1.48 | -0.362 | 0.0112 | -1.31 | -0.436 | -1.05 | 1.48 | 1.34 | 1.77 | 0.712 | -0.812 | -1.08 (inactive)
